This is part of a sample that, as a whole, favours compounds with a hit. Of some 83,000 tested, about 20% had one in any assay.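 Compound tested at a single concentration for 48 hours in 96-well plates; a percent growth value below 10 was scored as active.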 Unmarked numbers belong to inactive results. The source made the active and inactive calls.

Among the test systems are NCI-H23 lung; NCI-H226 lung; NCI-H322M lung; HOP-62 NSCLC; NCI-H460 lung; HOP-92 NSCLC; NCI-H522 lung; A549/ATCC NSCLC; 786-0 renal; COLO 205 colon; DU-145 prostate; K-562 leukemia; MALME-3M melanoma; MDA-MB-231 breast; RXF 393 renal; SF-268 CNS; SF-295 CNS; SF-539 CNS; UACC-257 melanoma; M14 melanoma.
Test in all cases: NCI-60 one-dose screen, 48 h (100 = growth as untreated, 0 = no growth, -100 = all killed)
Details in all cases: 10 µM unless noted

`O=c1[nH]c(Nc2ccc(S(=O)(=O)O)cc2)nc2nc(Nc3ccc(NC(=S)Nc4ccccc4)cc3)nc(-c3ccc(O)cc3O)c12`: the growth in the assay with NCI-H23 lung was 102%; in the assay with NCI-H226 lung it was 88.6%; in the assay on NCI-H322M lung, 125%; in the assay on HOP-62 NSCLC, 109%; in the assay with NCI-H460 lung, 105%; in the assay with HOP-92 NSCLC it was 102%. The growth in the assay with NCI-H522 lung is 91.9%; with A549/ATCC NSCLC it was 110%; with 786-0 renal, 104%; in the assay with COLO 205 colon, 119%; with DU-145 prostate, 133%; with K-562 leukemia, 101%. In addition, the growth with MALME-3M melanoma is 98.8%; in the assay on MDA-MB-231 breast, 90.5%; in the assay on RXF 393 renal, 115%; with SF-268 CNS it was 104%; in the assay on SF-295 CNS, 121%; in the assay with SF-539 CNS, 189%. Further, the growth in the assay with UACC-257 melanoma is 139%.

In the case of `O=C(Nc1ccc2c(c1)OCCO2)C(=O)c1c[nH]c2ccccc12`, the growth is 24.5% in the assay with NCI-H23 lung; 82.7% with NCI-H226 lung; 54.3% with NCI-H322M lung; 42.9% in the assay with HOP-62 NSCLC; 8.62% (active) with NCI-H460 lung; 1.01% (active) with HOP-92 NSCLC. Besides, the growth is -40.4% (active) in the assay with NCI-H522 lung; 47.7% with A549/ATCC NSCLC; 59.7% in the assay with 786-0 renal; 10.2% with COLO 205 colon; 7.38% (active) in the assay on DU-145 prostate; 12.2% in the assay on K-562 leukemia. Besides, the growth with MALME-3M melanoma was 46.6%; in the assay with MDA-MB-231 breast it was 28.9%; with RXF 393 renal, 24.3%; in the assay on SF-268 CNS, 46.1%; in the assay with SF-295 CNS, 23.8%; in the assay on SF-539 CNS it was -6.87% (active). Further, the results for the growth with UACC-257 melanoma and in the assay on M14 melanoma were 70.7% and 19.9%, respectively.

In the case of `COc1cc(C2C3=C(COC3=O)Nc3cc4c(cc32)OCO4)cc2c1OCO2` (centres undefined), the growth in the assay with NCI-H23 lung was 40.3%; in the assay on NCI-H226 lung, 19.2%; in the assay on NCI-H322M lung, 48.5%; with HOP-62 NSCLC it was 36%; in the assay on NCI-H460 lung, 2.94% (active); with HOP-92 NSCLC it was 40.6%. Also, the growth in the assay on NCI-H522 lung is 5.26% (active); with A549/ATCC NSCLC, 11.9%; in the assay with 786-0 renal it was 19.9%; in the assay with COLO 205 colon, -51.5% (active); in the assay with DU-145 prostate it was -19.5% (active); in the assay on K-562 leukemia, 7.92% (active). In addition, the growth in the assay on MALME-3M melanoma was 53.8%; with MDA-MB-231 breast, 11.1%; with RXF 393 renal, 18.5%; in the assay on SF-268 CNS, 20.1%; in the assay with SF-295 CNS, 5.02% (active); in the assay with SF-539 CNS, -0.0643% (active). Further, the growth in the assay with UACC-257 melanoma is 65.1%; in the assay with M14 melanoma, 5.48% (active).

For `CCCCCCN1CSC(=S)N(CCCCCC)C1`, the growth in the assay with NCI-H23 lung is 83.6%; in the assay on NCI-H226 lung it was 92.3%; in the assay on NCI-H322M lung, 115%; in the assay with HOP-62 NSCLC, 104%; in the assay with NCI-H460 lung, 100%; in the assay with HOP-92 NSCLC it was 81.5%. Also, the growth in the assay on NCI-H522 lung was 101%; in the assay on A549/ATCC NSCLC, 101%; in the assay on 786-0 renal, 99.4%; with COLO 205 colon, 106%; in the assay with DU-145 prostate, 113%; in the assay with K-562 leukemia, 110%. For the same compound, the growth in the assay on MALME-3M melanoma was 95.2%; in the assay with MDA-MB-231 breast, 97.4%; with RXF 393 renal, 106%; in the assay with SF-268 CNS, 104%; in the assay on SF-295 CNS, 98.2%; in the assay on SF-539 CNS it was 102%. In addition, the growth in the assay with UACC-257 melanoma is 104%; in the assay with M14 melanoma, 96.5%.

As for `C=C[C@@H]1C[C@H](O)Cc2cc(F)ccc2N1`, the growth with NCI-H23 lung was 97.4%; in the assay with NCI-H226 lung, 87%; in the assay with NCI-H322M lung, 112%; in the assay with HOP-62 NSCLC it was 88%; in the assay with NCI-H460 lung it was 98%; with HOP-92 NSCLC it was 56.2%. The growth in the assay with NCI-H522 lung is 92.9%; in the assay on A549/ATCC NSCLC, 98%; in the assay with 786-0 renal, 100%; in the assay on COLO 205 colon it was 107%; in the assay on DU-145 prostate, 102%; in the assay on K-562 leukemia, 102%. In addition, the growth was 91.7% in the assay on MALME-3M melanoma; 96.1% in the assay on MDA-MB-231 breast; 106% in the assay with RXF 393 renal; 94% in the assay on SF-268 CNS; 101% in the assay on SF-295 CNS; 108% with SF-539 CNS. The growth in the assay on UACC-257 melanoma is 96.1%; in the assay on M14 melanoma, 97%.

As for `CCOC(=O)C1=C(C)NC(C)=C(C(=O)OCC)C1(C)C`, the growth is 113% in the assay with NCI-H23 lung; 98.8% with NCI-H226 lung; 107% in the assay on NCI-H322M lung; 102% with HOP-62 NSCLC; 111% in the assay on NCI-H460 lung; 98.3% with HOP-92 NSCLC. Also, the growth was 98.1% in the assay on NCI-H522 lung; 93.2% with A549/ATCC NSCLC; 88.2% with 786-0 renal; 113% in the assay with COLO 205 colon; 123% in the assay on DU-145 prostate; 89.9% in the assay on K-562 leukemia. For the same compound, the growth with MALME-3M melanoma is 111%; in the assay with MDA-MB-231 breast it was 98.8%; in the assay on RXF 393 renal, 98.1%; in the assay with SF-268 CNS it was 110%; in the assay on SF-295 CNS, 117%; in the assay with SF-539 CNS it was 91.7%. Moreover, the growth with UACC-257 melanoma is 96.3%; in the assay with M14 melanoma, 109%.

For the compound `O=S(=O)(NCCCNc1nccc(-n2ccc3cccnc32)n1)c1ccc(Br)cc1`, the growth in the assay on NCI-H23 lung was 108%; in the assay with NCI-H226 lung it was 96.5%; in the assay with NCI-H322M lung, 103%; in the assay with HOP-62 NSCLC, 109%; in the assay on NCI-H460 lung, 105%; in the assay with HOP-92 NSCLC, 109%. Also, the growth is 92.6% with NCI-H522 lung; 107% in the assay on A549/ATCC NSCLC; 104% with 786-0 renal; 114% in the assay on COLO 205 colon; 104% in the assay on DU-145 prostate; 101% in the assay on K-562 leukemia. The growth with MALME-3M melanoma was 118%; in the assay with MDA-MB-231 breast it was 104%; with RXF 393 renal, 107%; in the assay on SF-268 CNS it was 94.9%; in the assay on SF-295 CNS it was 104%; in the assay on SF-539 CNS, 103%. Besides, the growth with UACC-257 melanoma was 118%; in the assay on M14 melanoma, 110%.

Consider `CN1C(=O)N(C)C2C1NN=c1s/c(=C\C=C\c3ccccc3)c(=O)n12` (centres undefined), for which the growth with NCI-H23 lung is 64.3%; in the assay with NCI-H226 lung, 61.9%; in the assay with NCI-H322M lung it was 68.4%; in the assay on HOP-62 NSCLC, 67.3%; in the assay with NCI-H460 lung it was 23.3%; with HOP-92 NSCLC, 63.9%. In addition, the growth was 38.7% with NCI-H522 lung; 52.7% in the assay with A549/ATCC NSCLC; 71.3% in the assay with 786-0 renal; 42.1% with COLO 205 colon; 69.3% in the assay with DU-145 prostate; 20.6% in the assay on K-562 leukemia. Besides, the growth is 62.6% in the assay on MALME-3M melanoma; 65% in the assay on MDA-MB-231 breast; 77.7% with RXF 393 renal; 67.2% in the assay on SF-268 CNS; 45.7% in the assay on SF-295 CNS; 54.8% in the assay on SF-539 CNS. Further, the growth with UACC-257 melanoma was 73.4%; with M14 melanoma it was 41.5%.

(Values after PubChem BioAssay (NCI).)
